SENP6 inh: blocks the human protease SENP6; 330,000 tested, 1.8% active; AID 2599; Recombinant SENP6 catalytic domain, aminoluciferin luminescence; inhibition, % at 10 µM; Q9GZR1;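 active = inhibition above about 50% at the single tested dose, limit read from the data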;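 note: plate controls were DMSO wells with enzyme for no effect and DMSO wells lacking enzyme for full effect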
Target sequence (Q9GZR1 628-1112 limits assumed): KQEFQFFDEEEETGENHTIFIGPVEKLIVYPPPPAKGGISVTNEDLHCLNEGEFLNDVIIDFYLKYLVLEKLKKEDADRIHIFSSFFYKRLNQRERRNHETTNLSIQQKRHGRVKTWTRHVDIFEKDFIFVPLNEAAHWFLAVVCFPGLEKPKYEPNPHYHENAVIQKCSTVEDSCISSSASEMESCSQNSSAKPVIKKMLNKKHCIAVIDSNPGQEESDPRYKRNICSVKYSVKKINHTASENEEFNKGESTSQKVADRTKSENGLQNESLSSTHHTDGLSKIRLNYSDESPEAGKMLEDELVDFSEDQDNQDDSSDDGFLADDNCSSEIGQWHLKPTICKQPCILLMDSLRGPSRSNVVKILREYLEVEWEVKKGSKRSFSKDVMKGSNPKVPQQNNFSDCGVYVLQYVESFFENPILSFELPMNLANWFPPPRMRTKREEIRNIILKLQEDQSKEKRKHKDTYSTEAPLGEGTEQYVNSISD
SENP8 block-1: inhibitors of human SENP8 protease; inhibition, % at 10 µM; purified SENP8, Z-RLRGG-aminoluciferin cleavage, luminescence; Q96LD8; 330,000 tested, 1.2% active; in the data active = inhibition above about 50%
Target sequence (Q96LD8 whole entry, looked up): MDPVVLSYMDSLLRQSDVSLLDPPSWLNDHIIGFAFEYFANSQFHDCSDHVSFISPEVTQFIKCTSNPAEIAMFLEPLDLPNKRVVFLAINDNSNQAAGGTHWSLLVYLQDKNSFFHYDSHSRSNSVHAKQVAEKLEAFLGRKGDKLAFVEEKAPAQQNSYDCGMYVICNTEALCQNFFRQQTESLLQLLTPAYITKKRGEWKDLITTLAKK
HSP90 refold inh: blocks HSP90-mediated luciferase refolding in reticulocyte lysate; 290,000 tested, 0.91% active; inhibition, % at 5.6 µM; Rabbit reticulocyte lysate, luciferase refolding luminescence, 3 h;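 active = inhibition above the screen-wide mean plus 3 SD, computed separately per campaign, cut at about 16% in these data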;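 note: 0% = DMSO wells and 100% = 60 µM geldanamycin wells; inhibitors lower the luminescence because luciferase stays unfolded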
LGR2 antag: Drosophila LGR2 receptor signaling inhibition. 380,000 tested, 0.35% active. HEK293 LGR2, CRE-luciferase, bursicon-stimulated, 4 h. inhibition, % at 9.99 µM;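 active = drop in luminescence signal, shown as inhibition above about 50% in the replicate tests, limit read from the data, passing the limit was not always enough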;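 note: agonist challenge used bursicon conditioned medium at about half maximal strength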
SENP7 inh: blocks the human protease SENP7 | inhibition, % at 5 µM | recombinant SENP7, Z-RLRGG-aminoluciferin luminescence, 40 min | 330,000 tested, 1.5% active | Q9BQF6;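 active = inhibition above about 50% at the single test dose, limit read from the data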;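 note: plate controls were DMSO with enzyme for no effect and no enzyme buffer wells for full effect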
SENP8 block-2: SENP8 (human) protease inhibition. Q96LD8. recombinant SENP8, Nedd8 substrate fluorescence. inhibition, % at 20 µM. 360,000 tested, 0.64% active; in the data active = inhibition mostly above about 40%, no sharp cut-off; inactive = mostly below about 27%
SENP8 confirm: human SENP8 inhibition, confirmed; inhibition, % at 12.5 µM; 6,200 tested, 40% active; Recombinant SENP8, Z-RLRGG-aminoluciferin luminescence, 60 min; AID 488912; shares compounds with SENP7 inh;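 active = mean inhibition across replicates above about 50%, limit read from the data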
SENP6 conf: confirmation of human SENP6 protease inhibitors. shares compounds with SENP7 inh. recombinant SENP6, Z-RLRGG-aminoluciferin luminescence. inhibition, % at 12.5 µM. 6,200 tested, 58% active
SENP7 confirm: confirmation of human SENP7 protease inhibitors. 6,200 tested, 69% active. shares compounds with SENP7 inh. recombinant SENP7, Z-RLRGG-aminoluciferin luminescence, 40 min. inhibition, % at 12.5 µM
Casp3 SENP sel: caspase-3 inhibition (SENP selectivity assay). shares compounds with SENP7 inh. purified caspase-3, Z-DEVD-aminoluciferin luminescence, 60 min. inhibition, % at 12.5 µM. 6,200 tested, 60% active. AID 488918;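 active = mean inhibition above about 50%, limit read from the data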;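 note: plate controls were enzyme with DMSO for no effect and wells without caspase-3 for full effect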
Luc interf: luminescence interference (SENP counter-screen) | shares compounds with SENP7 inh | Pre-incubated SENP8/Z-RLRGG-aminoluciferin, luciferase luminescence interference | inhibition, % at 12.5 µM | 6,200 tested, 39% active | AID 488919;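 active = mean inhibition above about 50% when retested at one dose, limit read from the data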;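 note: plate controls were DMSO wells with completed reaction for no effect and substrate without enzyme for full effect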
Numbers without * were called inactive; . = not tested or not shown. Hits are enriched below; roughly 2.3% of the tested compounds scored in any of these assays.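 Rule for the calls, unless noted: active = mean inhibition above about 50% in the one-dose retest (limit read from the data); inactive = the rest.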

SMILES	SENP6 inh	SENP8 block-1	HSP90 refold inh	LGR2 antag	SENP7 inh	SENP8 block-2	SENP8 confirm	SENP6 conf	SENP7 confirm	Casp3 SENP sel	Luc interf
C[C@@H]1CN([C@@H](C)CO)S(=O)(=O)c2ccc(C3=CCCCC3)cc2O[C@H]1CN(C)Cc1cccc(C(=O)O)c1	.	.	.	-0.6	.	.	.	.	.	.	.
COc1cc([N+](=O)[O-])ccc1N/C=C/C(=O)c1cccs1	86.5*	52.8*	13.9	.	97.3*	-33.5	33.2	55.4*	47.9	47.9	23.9
O=C(Nc1ncccc1Cl)c1cc2ccccc2o1	62.5*	41.5	6.3	-87.3	64.1*	5.9	68.3*	73.3*	92.0*	82.9*	28.2
CSc1nnc(NC(=O)c2ccc(S(=O)(=O)N(C)C)cc2)s1	21.9	40.6	4.4	-4.1	51.0*	-4.6	15.7	14.3	13.0	31.5	5.9
Brc1ccc(-c2nc(-c3ccccc3)no2)o1	89.6*	85.3*	-3.2	.	91.8*	10.5	-3.7	87.3*	99.0*	70.4*	28.2
CO[C@@H]1CC[C@H]2CCN(C)C(=O)[C@@H](C)[C@H](OC)CN(C)C(=O)c3cccc(C#N)c3OC[C@@H]1O2	.	.	.	-2.7	.	.	.	.	.	.	.
COc1ccc(C(=O)CC(=O)c2ccccc2)cc1	77.1*	67.1*	.	-49.4	73.6*	-11.6	70.5*	70.1*	92.0*	55.0*	58.8*
O=C(Nc1ccc(CSc2ccccc2)cc1)c1ccco1	84.1*	69.0*	1.4	-56.5	89.4*	0.0	7.2	62.7*	95.2*	71.6*	38.4
C[C@H]1CCCCO[C@@H](CN(C)Cc2ccccc2)[C@@H](C)CN([C@@H](C)CO)C(=O)c2cc(NC(=O)c3ccncc3)ccc2O1	.	.	.	-12.1	.	.	.	.	.	.	.
CC(C)C(=O)Nc1ccc2c(c1)C(=O)N(C)[C@@H]1CC[C@@H](CC(=O)N[C@H](C)c3ccccc3)O[C@@H]1CO2	.	.	.	-4.9	.	.	.	.	.	.	.
O=C(C1CCCC1)N1CC(=O)N2[C@H](CO)[C@@H](c3ccc(-c4cccnc4)cc3)[C@H]2C1	.	.	.	-19.1	.	.	.	.	.	.	.
O=C(Cc1cccs1)Nc1ccc(F)c(F)c1	-21.9	-1.1	1.3	-6.1	1.8	1.2	.	.	.	.	.
Cc1nn(-c2ccc(F)cc2)c2sc(C(=O)O)cc12	-10.4	0.1	-1.4	-7.0	98.2*	8.2	3.6	2.1	5.5	-3.0	-13.1
Nc1c(C(=O)NCc2ccccc2)c2nc3ccccc3nc2n1CCCN1CCOCC1	74.3*	62.9*	5.3	0.7	21.5	-410.5	-0.3	6.6	-2.3	-4.4	-5.2
COc1cc2sc3ccc(-c4ccc(CN5CCOCC5)cc4)cc3c(=O)c2cc1OC	10.6	5.8	.	-42.0	11.2	-498.4	.	.	.	.	.
O=C(CSCc1ccccc1)N=Nc1c(O)[nH]c2ccccc12	9.9	0.8	-7.5	-16.0	3.3	35.2	.	.	.	.	.
CCOc1ccc2oc(C(=O)Nc3cc(C)ccn3)c(C)c2c1	93.1*	89.5*	.	2.0	97.0*	-220.2	37.8	62.8*	76.4*	82.9*	21.5
COc1ccccc1CNC(=O)C[C@@H]1CC[C@@H]2[C@H](COC[C@H](O)CN2Cc2cccc(-c3ccncc3)c2)O1	.	.	.	22.8	.	.	.	.	.	.	.
CN(Cc1cn(-c2ccccc2)nc1-c1ccc(F)cc1)C(=O)CCC(=O)O	10.3	6.9	2.4	3.6	4.5	24.7	.	.	.	.	.
Cc1ccc(Oc2cc(-n3nc(C)cc3C)ncn2)cc1	53.8*	20.2	-2.9	.	46.5	16.4	36.8	38.7	73.4*	38.2	23.8
c1ccc2oc(SCc3nc4ccccc4s3)nc2c1	49.7	32.3	1.4	.	24.7	-116.1	.	.	.	.	.
COc1ccc2c3c(n(C)c2c1)[C@@H](CO)N(C(=O)Nc1ccc(F)cc1)CC31CN(C(=O)CN2CCOCC2)C1	.	.	.	-0.2	.	.	.	.	.	.	.
Cc1cc(=O)oc(C)c1C(=O)Nc1ccc2ncccc2c1	-6.9	-2.9	0.6	.	3.1	-56.4	.	.	.	.	.
O=C1/C(=C\c2ccc(-c3ccccc3[N+](=O)[O-])o2)C(c2ccccc2)=NN1c1ccccc1	57.6*	3.7	0.4	.	10.6	35.6	-18.2	-7.4	-7.4	-10.0	-5.7
Cc1nn2cc(-c3ccccc3)nc2s1	72.2*	76.4*	7.0	-6.2	-2.9	9.3	76.7*	81.0*	96.8*	91.3*	71.0*
SMILES	SENP6 inh	SENP8 block-1	HSP90 refold inh	LGR2 antag	SENP7 inh	SENP8 block-2	SENP8 confirm	SENP6 conf	SENP7 confirm	Casp3 SENP sel	Luc interf
O=C(NCC[C@H]1CC[C@H](NC(=O)c2cccnc2)[C@H](CO)O1)Nc1ccc(C(F)(F)F)cc1	.	.	.	25.2	.	.	.	.	.	.	.
CO[C@H](CN(C)C(=O)C1CCOCC1)[C@H](C)CN(C(=O)Nc1ccc(C(F)(F)F)cc1)[C@H](C)CO	.	.	.	-1.9	.	.	.	.	.	.	.
O=c1[nH]c(N/N=C\c2ccc3c(c2)OCO3)nc2ccccc12	56.1*	15.4	0.3	.	47.7	-386.6	27.8	44.3	40.7	60.2*	3.8
CNC[C@H]1Oc2ccc(NC(=O)Nc3ccc4c(c3)OCO4)cc2CC(=O)N([C@H](C)CO)C[C@@H]1C	.	.	.	-20.3	.	.	.	.	.	.	.
CCCC#Cc1cnc2c(c1)C(=O)N([C@@H](C)CO)C[C@@H](C)[C@H](CN(C)C(=O)c1cccc(F)c1)O2	.	.	.	15.1	.	.	.	.	.	.	.
COc1ccc2nc(N3CCC(C)CC3)c(C#N)cc2c1	72.5*	11.0	2.4	.	-4.6	-325.8	5.8	6.5	8.9	4.2	5.3
COCCSc1nnc(NC(=O)c2ccco2)s1	-13.8	-7.6	-6.9	4.4	92.4*	-14.8	-2.3	-2.8	-3.3	19.1	4.0
O=C(COC(=O)Cc1ccccc1F)Nc1ccc(SC(F)F)cc1	-7.5	-8.3	4.2	-11.3	-0.1	3.9	.	.	.	.	.
CNC[C@@H]1Oc2ccc(NS(=O)(=O)c3c(C)noc3C)cc2CC(=O)N([C@H](C)CO)C[C@H]1C	.	.	.	21.1	.	.	.	.	.	.	.
COc1cccc(C(=O)O[C@H]2[C@H](C)NS(=O)(=O)[C@H]3C[C@@H]4C=C[C@]23O4)c1	68.2*	-8.7	.	-9.1	-2.4	8.4	11.0	3.2	-1.2	-5.0	-4.7
O=C(Nc1ccccn1)c1ccc(C(=O)c2ccccc2)cc1	49.7	19.1	.	-62.4	45.4	8.6	.	.	.	.	.
Cc1ccccc1NC(=O)c1cccc(S(=O)(=O)Oc2ccc([N+](=O)[O-])cc2)c1	-7.9	8.8	-0.3	.	96.8*	5.7	4.0	2.5	-1.0	-0.7	-2.1
c1ccc(-c2ccc(-c3cn4c(n3)CCC4)cc2)cc1	86.8*	68.6*	8.5	.	72.8*	-444.5	79.6*	80.1*	94.7*	66.1*	59.9*
Brc1ccccc1/C=N/Nc1ccc2ccccc2n1	74.6*	48.6	-2.7	-44.9	70.0*	-129.0	40.8	77.8*	91.1*	53.0*	46.0
